Bioassay records: PubChem, National Center for Advancing Translational Sciences (NCATS)
In the library only some 3.3% were active in any assay of this set; here they are far more common.
AmpC inh detg – AmpC beta-lactamase inhibition with detergent present | Potency, µM (top dose mostly 114 µM), for inactives: at the top dose activity change, negative = inhibition, most hits filed as inhibitors | P00811 | AID 485294 | AmpC hydrolysis of nitrocefin, absorbance 480 nm, 0.01% Triton | 0.041% of 370,000 active;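 note: 0% = no-compound wells and -100% = no-enzyme wells; nearly all actives have a fitted effect of over 25% in size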
Target sequence (P00811 whole entry, looked up): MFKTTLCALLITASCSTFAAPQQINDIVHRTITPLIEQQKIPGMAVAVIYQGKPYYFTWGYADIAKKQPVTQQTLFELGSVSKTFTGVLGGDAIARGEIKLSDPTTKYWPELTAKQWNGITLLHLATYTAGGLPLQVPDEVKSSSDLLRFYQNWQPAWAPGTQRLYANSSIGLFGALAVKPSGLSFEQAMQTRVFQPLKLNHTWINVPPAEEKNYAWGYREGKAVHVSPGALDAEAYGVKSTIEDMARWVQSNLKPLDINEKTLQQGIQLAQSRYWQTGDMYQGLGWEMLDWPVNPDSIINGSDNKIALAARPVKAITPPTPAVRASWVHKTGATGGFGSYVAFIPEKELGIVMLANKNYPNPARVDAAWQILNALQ
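AmpC (5.3 nM in the dispensed reagent) in 20 mM phosphate pH 7.0 with 0.01% (detergent screen) or 0.0001% Triton X-100 was preincubated with compounds for 15 min at room temperature. Nitrocefin was then added from an 800 uM solution, and hydrolysis was followed at 480 nm.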
AmpC no deterg – AmpC beta-lactamase inhibition without detergent; P00811; AmpC nitrocefin hydrolysis, absorbance 480 nm, 0.0001% Triton; Potency, µM (top dose mostly 57.1 µM), inactives show at the top dose activity change, negative = inhibition, most hits filed as inhibitors; 0.52% of 330,000 active; AID 485341;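 note: plate controls were no compound for no effect and no enzyme for full effect; nearly all actives have a fitted effect of over 20% in size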
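20 mM phosphate pH 7.0 + 0.01% (detergent screen) or 0.0001% Triton X-100; 5.3 nM AmpC reagent; cpd preinc 15 min RT; nitrocefin (800 uM stock) to start; A480 q20 s × 4 min; Activity was normalised to no-enzyme and no-compound control wells.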
Sm TGR block – blocks Schistosoma mansoni thioredoxin glutathione reductase | purified TGR, DTNB reduction, TNB absorbance 405 nm | 3% of 360,000 active | AID 485364 | Potency, µM (highest dose often 114 µM), without a hit: top-dose activity change, negative = inhibition, most hits filed as inhibitors; note: nearly all actives have a fitted effect of over 60% in size
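TGR 20 nM + NADPH 100 uM (dispensed conc.), cpd preinc 15 min RT; start with NADPH (500 uM addition) then DTNB (15 mM addition). Kinetic TNB absorbance, 405 nm filter. Four-parameter Hill fit across titration.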
The depositor's hits bear a star; ? = inconclusive; · = no result given; [ ] = dose if it differs, or a comment. Calls come from the whole dose curve; as a rule, active = well fitted curve in the direction sought with a large enough effect; inconclusive = small, poorly fitted or top-dose-only effect, or another doubt; inactive = no such curve, though single readings can be large; an effect the other way counts as inactive or inconclusive. Unless noted, % is set by controls: 0 for no effect and ±100 for the full control effect; potency is the fitted concentration of half-maximal effect.

SMILES	AmpC inh detg	AmpC no deterg	Sm TGR block
CCOC(=O)NC1(NC(C)C)Oc2ccccc2O1	-6.2%	-20.0%	44.7µM*
COc1ccc(Cl)cc1NC(=O)c1cc(S(=O)(=O)NC2CCCCCC2)ccc1F	7.6%	·	13.5%
O=C1/C(=C/c2ccc(N3CCOCC3)o2)SC(=Nc2ccccc2)N1CCc1c[nH]c2ccccc12	7.1%	22.2%	8.91µM*
CCOc1ccc2nc(N3CCN(C(=O)c4ccc5c(c4)CCCC5)CC3)sc2c1	3.2%	·	7.7%
O=S(=O)(c1ccc2c(c1)OCCCO2)N1CCNCC1	?	-4.8%	-13.8%
CSc1ccccc1C(=O)NC(C)c1ccc(-n2ccnc2)cc1 (stereo not drawn)	3.9%	0.3%	5.62µM*
NC(=O)CSc1nc2scc(-c3ccco3)c2c(=O)n1-c1ccccc1	?	-36.6%	?
Nc1nc(CCl)nc(N(c2ccccc2)c2ccccc2)n1	-12.6%	-5.5%	11.2µM*
Cc1oc(-c2ccc(C(=O)Nc3cc(F)ccc3F)cc2)nc1COc1ccccc1	7.4%	·	-0.2%
Cc1cc(=O)oc(C)c1C(=O)NCc1ccco1	-0.2%	-30.8%	44.7µM*
O=C(N/N=C/c1ccc[nH]1)c1cc2ccccc2cc1O	-6.9%	14.1µM*	?
Cc1onc(C(=O)NCCc2ccccc2)c1[N+](=O)[O-]	2.3%	-16.7%	?
O=C(NNC(=O)c1cc2ccccc2cc1O)Nc1ccc(Br)cc1	?	?	1.0%
COC(=O)Cn1c(-c2ccc(OC)cc2)c(-c2ccc(OC)cc2)nnc1=O	?	25.6%	79.4µM*
Cc1csc(NC(=O)/C=C/c2ccco2)n1	-2.1%	-21.4%	50.1µM*
O=c1[nH]c2cc3c(cc2cc1CN(Cc1cccs1)Cc1nnnn1Cc1ccco1)OCCO3	?	-22.3%	11.2µM*
Cc1ccc(-c2nc(NCc3ccco3)c3ccccc3n2)cc1	5.1%	-42.4%	0.8%
N=C1/C(=C/c2coc3ccccc3c2=O)C(=O)N=C2SC(c3ccco3)=NN12	0.3%	-41.7%	10µM*
CC(=O)NCCNC(=O)CCCn1c(=O)[nH]c2ccsc2c1=O	?	·	3.9%
O=C(Cc1ncc(C(F)(F)F)cc1Cl)Nc1ccc(F)cc1	0.8%	0.159µM*	-4.1%
COc1ccc(CC(=O)Nc2ccc(N3CCCC3)c(C)c2)cc1	-12.6%	-2.6%	50.1µM*
CCOc1ccc(CNC(=O)CCCn2nc(C)c3sc4ccccc4c3c2=O)cc1	-1.6%	·	0.2%
Cn1nnnc1SCCCNCc1cc(Br)ccc1OCc1ccccc1	12.4%	·	-1.5%
COc1ccc(C(=O)Nc2cc(C)c3c(=O)oc4ccccc4c3n2)cc1	?	8.91µM*	-1.4%
COc1ccc(CNC(=O)c2cc3c(-c4ccccc4F)nn(C)c3s2)cc1	5.5%	·	10.1%
SMILES	AmpC inh detg	AmpC no deterg	Sm TGR block
CC(C)(Oc1ccc(-c2ccco2)cc1)C(=O)O	-10.3%	-46.4%	?
Cc1c(Cl)ccc2sc(N3CCN(C(=O)C4CC4)CC3)nc12	1.4%	·	13.0%
O=C1c2cccc3c([N+](=O)[O-])ccc(c23)C(=O)N1CCc1ccccn1	2.5%	-18.7%	?
O=C(Nc1nc2n(n1)C(c1ccc(F)cc1)CC(c1ccccc1)N2)c1ccco1 (stereo not drawn)	-5.2%	9.2%	-3.4%
Cc1cccc(NC(=O)c2ccc3oc(=O)c(S(=O)(=O)c4ccc(F)cc4)cc3c2)c1C	19.4%	·	16.3%
O=C(Nc1ccc(Cl)c(Cl)c1)c1cc(S(=O)(=O)N2CCN(c3cccc(Cl)c3)CC2)ccc1F	0.8%	·	6.1%
COc1cccc(N(C(=O)c2snc(C(N)=O)c2N)C(C(=O)NCC2CCCO2)c2cccs2)c1 (stereo not drawn)	1.0%	79.9%	-2.2%
CCOC(=O)NC1c2ccccc2Oc2ccccc21	-5.5%	-9.0%	16.2%
COc1ccc(CCn2c(C)c(C(C)=O)c(C(C)=O)c2C)cc1OC	-2.4%	0.7%	2.4%
Oc1ccc(/C=N/N(Cc2ccccc2)c2ccccc2)c(O)c1O	-2.8%	17.8µM*	?
O=C(O)C/C=C(\NC(=O)OCc1ccccc1)C(=O)OCc1ccccc1	?	-22.5%	15.8µM*
COc1ccc(-n2cnnc2SC(C)C(=O)Nc2cccc([N+](=O)[O-])c2)cc1 (stereo not drawn)	-1.4%	-14.0%	-1.4%
Cc1ccc(CN2CCN(/N=C/c3ccc(C(=O)O)cc3)CC2)cc1	?	0.6%	0.6%
CCOC(=O)c1nc(S(C)(=O)=O)ncc1N1CCOCC1	1.0%	-14.5%	6.3%
COc1ccccc1OC(C)C(=O)Nc1ccc(-c2nc3ccccc3s2)cc1 (stereo not drawn)	22.2%	·	7.8%
O=S(=O)(Nc1ccccn1)c1ccc(Cl)cc1	-6.3%	-1.8%	3.8%
Cn1nnnc1SC1CC(=O)N(c2ccccc2)C1=O (stereo not drawn)	1.3%	-10.4%	1.58µM*
CC(CNC(=O)c1cnn(-c2ccc(F)cc2)c1-n1cccc1)c1ccccc1 (stereo not drawn)	-7.7%	·	-10.9%
Cc1c(Cl)c(C(F)F)nn1CC(=O)NC1C(=O)N2C(C(=O)O)=C(CSc3nnnn3C)CSC12 (stereo not drawn)	-0.5%	-26.3%	3.98µM*
COc1ccc(C(C)=O)cc1COC(=O)CNC(=O)C1CCCCC1	·	-8.1%	·
Cn1cc(C(=O)NCCc2ccc(Cl)cc2)c(=O)c2cc(S(=O)(=O)N3CCOCC3)ccc21	1.1%	·	0.9%
CCOc1ccc2nc(SC3CC(=O)N(c4ccccc4)C3=O)sc2c1 (stereo not drawn)	0.6%	-20.3%	?
Cc1ccc(N=c2c([N+](=O)[O-])nn(-c3ccc4c(c3)OCCO4)n2O)c(Cl)c1	8.6%	-28.4%	4.47µM*
O=C(CSc1nc2scc(-c3ccco3)c2c(=O)n1-c1ccccc1)N1CCOCC1	0.4%	-6.8%	44.7µM*
Cn1c(=O)c2c(-c3ccccc3)n(CCCN3CCOCC3)cc2n(C)c1=O	?	-5.8%	-24.3%
SMILES	AmpC inh detg	AmpC no deterg	Sm TGR block
CCCNC(=O)C1CCC(Cn2c(=O)c3sccc3n(CC(=O)NCc3cccc(OC)c3OC)c2=O)CC1 (stereo not drawn)	-1.7%	·	-5.8%
O=C1N(Cc2cccc(Cl)c2)C[C@@H]2C[C@@H](c3ccco3)N3CCC[C@@]123	0.2%	62.0%	39.8µM*
CCC(=O)C1=C(c2cccc(OC)c2)N(C(=O)CC)n2c(nnc2C2CCCCC2)S1	2.8%	·	10.7%
Cc1cc(NC(=O)CN2C(=O)CC(c3ccco3)Sc3ccccc32)no1 (stereo not drawn)	1.6%	-23.1%	15.8µM*
COC(=O)CCCC1=CC2=CC(=O)C(C)(OC(=O)c3cccs3)C(=O)C2=CN1Cc1ccccc1 (stereo not drawn)	0.8%	107.3%	-3.0%
O=C(NCc1ccccc1Cl)c1cc(-c2ccccc2)n[nH]1	-0.1%	·	4.0%
Cc1ccc(OCC(=O)NNC(=O)c2ccco2)c(C)c1	1.4%	-14.6%	-5.3%
CCOc1ccc(CCNC(=O)COC(=O)/C=C/c2ccco2)cc1OCC	-2.1%	30.8%	-1.8%
Cc1nc2ccccc2c(=O)n1-c1ccc(NC(=O)c2ccccc2[N+](=O)[O-])cc1	-3.2%	·	2.1%
COc1cc(-c2nc3nc[nH]n3c2Nc2ccc(C(C)C)cc2)ccc1O	11.1%	·	14.1µM*
Cc1ccc(CN2CCCn3nc(C(=O)NCc4ccc(OC(C)C)cc4)cc3C2=O)cc1	-4.3%	·	1.5%
CC(=O)Nc1ccc(NC(=O)C2CCN(S(=O)(=O)c3ccc4c(c3)CCCC(=O)N4)CC2)cc1	12.4%	·	4.5%
